# Experimental data reported in ChEMBL document CHEMBL4513216, “Probing the Open Global Health Chemical Diversity Library for Multistage-Active Starting Points for Next-Generation Antimalarials” (ACS Infect Dis, 2020).
# About 8,600 (12%) of roughly 69,000 compounds showed an effect of 50% or more. Shown is part of a subset that was picked to be rich in strong results.
# Test system: Plasmodium berghei
# Test: Screen against P. berghei liver stage (PbLuc), transformed with Luciferase, at 10uM
# Assay type: functional, HepG2
# Conditions: tested at 10 uM
row,SMILES,INHIBITION
1,CC(C)(O)CCc1ccc(C(=O)N2CCN(CC(F)(F)F)CC2)cc1,52.6%
2,Nc1ncc(CN2CCC(O)(c3ccccc3F)CC2)cn1,31.5%
3,CN1CC(C(=O)NCc2cccnc2OCc2ccccc2)CC1=O (centres undefined),55.1%
4,CCOC(=O)c1sc2ccsc2c1CNC(=O)COC,19.933%
5,C=C(C)COc1ccccc1CNCCc1cc(O)nc(C)n1,7.65%
6,O=C(O)C1(Cc2ccccc2F)CCCN(c2ncnc3[nH]ccc23)C1 (centres undefined),23.5%
7,CCc1ccc(C(=O)N2CCC(c3nncn3CC)CC2)s1,9.14%
8,CNc1ncc(CN(C)c2nccc(CCC(F)(F)F)n2)cn1,43.1%
9,Cc1cnc(C(=O)N2CCCCC2c2nc(C)cs2)cn1 (centres undefined),-16%
10,CCC(C)[C@H](NC(=O)c1ccc(F)cc1-n1cnnn1)C(=O)OC (some centres undefined),51.3%
11,CC(C(=O)NCC1CCN(c2ccncc2)CC1)S(C)(=O)=O (centres undefined),-7.94%
12,Cc1cc(NC(=O)CN2CCC(N(C)Cc3ncc(C)o3)C2)n(C)n1 (centres undefined),-29.9%
13,CC(C)CCN1C[C@H]2CCN(C(=O)NC3CCCC3)CC[C@H]2S1(=O)=O,37.1%
14,COC(=O)Cn1c(=O)[nH]c2cn(-c3ccc(C)cc3)c(=O)n21,-1.04%
15,Cc1nc(CN2CCOC(Cn3cccn3)C2)no1 (centres undefined),4.71%
16,CSCc1cccc(S(=O)(=O)N2CCCCC2)c1,37.5%
17,COc1ccc(C(=O)C2CCCN(Cc3ccncc3)C2)c(OC)c1 (centres undefined),-3.1%
18,CCCc1nc(N2CC[C@@H](c3ccc4ccccc4c3)[C@H](O)C2)no1,36.7%
19,Cc1nc(CN2CCC23CCN(Cc2ccco2)CC3)cs1,49.4%
20,CC(C)Oc1cccc(CN(C)C(=O)Cc2ccon2)c1,-24.6%
21,CC(Oc1ccc2c(c1)OCO2)C(=O)N1CCC(N2CCCC2)CC1 (centres undefined),-5.22%
22,COC(=O)c1sccc1S(=O)(=O)N1CCC(Oc2cccc(C)n2)CC1,21.8%

row,SMILES,INHIBITION
1,Cc1cnn(CCNCc2ccc(OCc3ccccn3)cc2)c1,34.6%
2,CC(=O)N1CCCC1c1nccnc1Nc1cccc(C)n1 (centres undefined),39.2%
3,CCn1ncc(CN2CCc3c(nc(-c4cccnc4)[nH]c3=O)C2)c1C,23.3%
4,O=C(N[C@@H]1CN(c2ncccn2)C[C@@H]2CCCO[C@@H]21)c1ccnnc1,-3.52%
5,O=C1CN(c2ccc(CNC(=O)NCC3CCOC3)cc2)CCN1 (centres undefined),0.411%
6,O=C(CCn1cccc1)NCc1ccc(CN2CCCCCC2)o1,37.4%
7,O=C(Nc1ccc(Cn2cccn2)cc1)N1CCC(CO)CC1,57.8%
8,CC(C)C1CCC(N2CCN(CCS(C)(=O)=O)CC2)CC1 (centres undefined),32.9%
9,COCc1nc(C(=O)NS(=O)(=O)c2cc(Br)ccc2C)cs1,8.55%
10,Cc1nn(C)c(N2CCOCC2)c1CNC1CCN(C2CC2)CC1,-21.7%
11,Cc1cnc(CNC(=O)N(CCCO)C2CCc3ccccc32)s1 (centres undefined),38.5%
12,Cn1ncc2c1C(COCC1CC1)N(C(=O)c1ccncn1)CC2 (centres undefined),47.4%
13,FC1(F)CCNCC12CCN(c1cccnc1)C2 (centres undefined),33%
14,COc1ccccc1C(O)CNC(=O)NCc1cc[nH]n1 (centres undefined),26.4%
15,NC(=O)NC(CC(=O)NCCc1ccc(F)cc1)c1ccccc1 (centres undefined),53.8%
16,CC(C)n1cnnc1C1CCCN(S(=O)(=O)CCCF)C1 (centres undefined),39.7%
17,COCCC1(C(=O)O)CCCN(Cc2cc3c(cc2C)OCO3)C1 (centres undefined),57.2%
18,COc1ccc(F)cc1-c1ccccc1CC1CNCCNC1=O (centres undefined),23.595%
19,CCCn1cc(CNCC(c2ccc(C)s2)N2CCOCC2)cn1 (centres undefined),63.7%
20,O=C(NCC(O)c1ccoc1)Nc1cccs1 (centres undefined),19.8%
21,COc1cccc(C(O)C(=O)N(C)CCc2ccccn2)c1 (centres undefined),47.7%
22,CC(=O)N[C@@H]1CN(C(=O)c2cccc(C)c2)C[C@H]1O,0.19%

row,SMILES,INHIBITION
1,COCCCC1(C(=O)O)CCCN(Cc2cc3c(cc2C)OCCO3)C1 (centres undefined),-31.4%
2,Cc1nc(N2CC[C@@H](c3ccc4ccccc4c3)[C@H](O)C2)no1,31.2%
3,COc1ccccc1Oc1ncccc1CNC(=O)C1COC(=O)N1 (centres undefined),41.3%
4,Cn1cnc(C(=O)N2CC3(CCN(S(=O)(=O)c4ccccc4)C3)C2)c1,-4.02%
5,CCc1cc(NC2CCC(N)CC2)n2nc(C)c(C)c2n1 (centres undefined),14.1%
6,O=C(c1cccc(C(F)(F)F)c1)N1CC(=O)N(C2CCC2)CC(O)C1 (centres undefined),21.5%
7,O=C(CN1CCN(CC(O)C2CC2)CC1)NCc1ccccc1 (centres undefined),-24.6%
8,Cc1c(I)cccc1C(=O)NCC1(CO)CC1,-4.86%
9,CN(C)C(=O)C1CCN(Cc2csc(C(C)(C)C)n2)CC1,56.4%
10,CCN(CC)C(=O)c1ccc(CNc2cncc(-n3cccn3)n2)cc1,29.4%
11,c1ccc(-c2noc3c2CN(CC2CC2)CC3)cc1,2.3%
12,O=C(c1ccc(CN2CCCCC2)cc1)N1Cc2cnn(CCO)c2C1,30.3%
13,Cc1cc(C(=O)NCC(F)(F)F)c2c(C3CCNCC3)noc2n1,64%
14,CCn1cc(-n2cc3nc(N4CCOCC4)[nH]cc-3c2=O)cn1,-37.9%
15,Cc1cccc(C(C)C)c1NC(=O)NCCN(C(C)C)C(C)C,56%
16,CN(C)c1cc(NCc2cnc3n2CCN(CC2CC2)CC3)ncn1,17.2%
17,NC(=O)NC(CC(=O)NCCc1cccc(F)c1)c1ccccc1 (centres undefined),20.5%
18,Cc1noc(C2CCN(C(=O)c3ccc(C(F)(F)F)nc3)CC2)n1,-34.025%
19,O=C(Cn1nc(-c2ccc(F)cc2)oc1=O)NCc1ccccc1F,-69.9%
20,COCCCNC(=O)Nc1c(C)cccc1C(C)C,-19.1%
21,COc1cccc(OC)c1OCCn1c(C)c(C)oc1=O,22.5%
22,CCc1[nH]c2c(CNC(=O)C3CCS(=O)(=O)CC3)cc(C)cc2c1C,48.5%

row,SMILES,INHIBITION
1,Clc1cnccc1N1CCC(OC2CCOCC2)CC1,48.5%
2,Cn1cccc1C(=O)N1C[C@@H](OCc2ccncc2)[C@@H]2OCCC[C@@H]21,42.5%
3,CCN1CCC2(C1)CN(S(=O)(=O)c1cn(C)cn1)C2,65.7%
4,Cc1cc(C)n(C2CCCN(C(=O)CCCc3ccccn3)C2)n1 (centres undefined),16.9%
5,CCc1[nH]c2c(CNc3cc(C)nc(NC)n3)cc(C)cc2c1C,87.9%
6,COC(=O)c1sccc1S(=O)(=O)N1CCC(Oc2cccnn2)CC1,21.6%
7,O=C(c1sccc1C1CC1)N1CCCN(Cc2cscn2)CC1,-4.16%
8,Cc1nc[nH]c1CNC1CC(=O)N(CCc2cccc(Cl)c2)C1 (centres undefined),53.9%
9,Cc1cc(C)n(Cc2cccc(C(=O)N3CCOCC3(C)C)c2)n1,-4.23%
10,COCCN1CCc2ncc(CNc3cc(N(C)C)ncn3)n2CC1,54.1%
11,COc1cccc(C(=O)C2CCCN(c3cc(C#N)ccn3)C2)c1 (centres undefined),59.4%
12,CCOCC1CN(S(=O)(=O)N(C)C)Cc2cnn(CC)c21 (centres undefined),29%
13,N#Cc1ccc(Cl)cc1N1CCC(OC2CCOCC2)CC1,35.2%
14,CC(C)n1ccc2c(C(=O)NC3CN4CCC3CC4)cccc21 (centres undefined),50.8%
15,O=C(NCCN1C(=O)c2ccccc2C1=O)c1scnc1Cl,19.4%
16,Cc1nnc2n1CCN(Cc1ccc3c(c1)OCCO3)C2,33.8%
17,CCC(Cn1ccnc1)n1cnc2scc(C)c2c1=O (centres undefined),14.9%
18,CN(C)CC(=O)N1CCCC2(CCN(c3ccccc3)C2=O)C1 (centres undefined),-4.82%
19,CCCS(=O)(=O)N1Cc2nccn2CC(Cn2cncn2)C1 (centres undefined),-23.1%
20,CC(C)n1c(C(=O)N2CCCC2)nc2c1CCN(C)C2,9.79%
21,Cc1cnn(CCNCc2nc(COc3ccc(F)cc3)no2)c1,19.3%
22,CCn1ncc2c(C(F)F)cc(-c3ccn(C)n3)nc21,8.05%

row,SMILES,INHIBITION
1,O=C1OCCN1CCSc1nnnn1C1CCOCC1,54.5%
2,C=C(C)CN1CCCC1c1nc(Cc2ccc(F)cc2)no1 (centres undefined),61.1%
3,CS(=O)(=O)N1CCO[C@@H]2CN(C(=O)c3ccnnc3)C[C@@H]2C1,17.6%
4,CC(=O)N1CCN(C(=O)c2cc(-n3cnnn3)ccc2Cl)CC1,6.32%
5,O=C(NCc1cncc2c1CCN(C1CCOC1)C2)c1ccco1 (centres undefined),0.71%
6,Cc1c(NC(=O)NC2CN3CCC2CC3)cccc1C(=O)N1CCCC1 (centres undefined),21.5%
7,Cc1ccc(-c2nnc(CNCCn3cccn3)o2)cc1,37.9%
8,CN(CCc1ccccc1)c1cnn(CC2COCCO2)c(=O)c1 (centres undefined),-42.8%
9,Cc1cc2nc(SCC(=O)N3CCOCC3)n(C(C)C)c(=O)c2[nH]1,47.4%
10,Cc1nc(CNC2CC(=O)N(CCc3cccc(Cl)c3)C2)c[nH]1 (centres undefined),43.4%
11,Cc1cc(C)c(C(=O)N[C@H](C(N)=O)c2ccccc2)c(=O)[nH]1,-31.4%
12,CN1CC[C@H]2CN(C(=O)c3csc(Cc4ccccc4)n3)C[C@H]21,22.9%
13,Cc1ncc(CNC2CC(=O)N(CCc3cccc(Cl)c3)C2)n1C (centres undefined),60.5%
14,CCCN1CCCC1c1nc(Cc2ccc(F)cc2)no1 (centres undefined),23.5%
15,Cc1nnc2n1CCN(C(C(N)=O)c1ccc(F)cc1)C2 (centres undefined),25.8%
16,COCCN(C)Cc1cc(Cl)ccc1OCC(O)CN1CCCCCC1 (centres undefined),25.4%
17,CC[S+](CC)[c-]1c(=O)[nH]c(=O)n(CCc2ccc(F)cc2)c1=O,-17.6%
18,O=C(CCc1nc2ccccc2[nH]1)NC1CCOC2(CCOCC2)C1 (centres undefined),47.6%
19,Cc1cccc(OCC(O)CN2CCC(Cn3cccn3)CC2)c1 (centres undefined),47.1%
20,Cc1cc(C(=O)NCC(F)(F)F)c2c(C3CCCN3)noc2n1 (centres undefined),30.8%
21,CN(C)c1ncccc1C(=O)N1CCCC1Cn1cccn1 (centres undefined),-21.5%
